Out of some 330,000 compounds screened, about 1,900 (0.58%) were called active. Another 4% or so got no clear call; they are omitted. Rule as the data show it: inconclusive = inhibition above about 70% without an active follow-up result; inactive = below that. Not all results are given here. Potency and affinity values are given separately.

Data on 89 compounds can be found in PubChem BioAssay AID449762 (Southern Research Specialized Biocontainment Screening …, 2010).

The assay can be described thus: M. tuberculosis growth inhibition, HTS (AID 449762).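 Also: bacterial growth assessed after seven days of incubation.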 To be noted: M. tuberculosis H37Rv growth inhibition, 7H9 media; at 25 µM; hits give high values.
Take `O=C(COC(=O)c1nsc(Cl)c1Cl)NC1CCCCC1`: the inhibition was 0.77% (inactive).
Consider `CC(OC(=O)c1snc(C(=O)NC2CCCCC2)c1N)C(=O)NC1CCCCC1` (centres undefined), for which the inhibition is -2.81% (inactive).
With `c1ccc(-c2nc3cccnc3nc2-c2ccccc2)cc1` the figure was -12.8% (inactive); with `Nc1c(-c2ccccc2)nc(Cl)nc1-c1ccccc1`, 15.6% (inactive).
`COc1ccc(S(=O)(=O)NCC(=O)N(CC(=O)NCC2CCCO2)Cc2ccccc2)cc1` (centres undefined): the inhibition is -4.12% (inactive).
Under `COc1ccc(CCNC(=O)C(=O)NCc2ccc(C(C)C)cc2)cc1OC` stands -15.8% (inactive); under `COc1ccc(NC(=O)CN2C(=O)NC(c3ccccc3)(c3ccccc3)C2=O)cc1`, -1.71% (inactive); under `COc1ccc(C2(c3ccc(OC)cc3)NC(=O)N(CC(=O)Nc3ccc(C(N)=O)cc3)C2=O)cc1`, -7.66% (inactive).
With `CC(C)CCc1noc(CN(CC2CCC2)CC2CCCO2)n1` (centres undefined) the figure was -1.94% (inactive); with `O=C(COC(=O)Cc1ccc(S(=O)(=O)N2CCOCC2)s1)Nc1ccc([N+](=O)[O-])cc1`, -2.45% (inactive); with `Cc1ccc(CNC(=O)c2ccc(N3CCC4(CC3)CC(c3ccccc3)=NO4)c(NC(=O)c3ccc(Cl)c([N+](=O)[O-])c3)c2)cc1`, -10.7% (inactive).
As for `Cc1cccc(NC(=O)CCN2C(=O)c3cccc([N+](=O)[O-])c3C2=O)c1`, the inhibition was -5.47% (inactive).
Regarding `Cc1ccc(NC(=O)CCN2C(=O)c3cccc([N+](=O)[O-])c3C2=O)c(Br)c1`, the inhibition is 7.28% (inactive).
Under `O=C(CN1C(=O)COc2ccccc21)c1cccc(Cl)c1` stands 1.54% (inactive); under `CCCCN=C1CC(C)(C)CC(=O)/C1=C(/O)CCC`, -2.63% (inactive).
With `CCCN=C1CC(C)(C)CC(=O)/C1=C(/O)CCC` the figure was -3.03% (inactive); with `CC(=O)Nc1ccc(C(=O)NNC(=O)C2CC2)cc1`, -9.13% (inactive); with `Cc1ccccc1[N+](=O)[O-]`, -10.8% (inactive).
Under `O=[N+]([O-])c1cccc2c([N+](=O)[O-])cccc12` stands 9.13% (inactive); under `COc1cccc(CN(C)CC(=O)NCc2ccc(C)cc2)c1`, 7.23% (inactive).
`COC(=O)CN1C(c2ccccc2)=Nc2ccc(Cl)cc2C1c1ccccc1` (centres undefined): the inhibition was 55.5% (inactive).
For `NNC(=O)CN1C(c2ccc(Cl)cc2)=Nc2ccc(Br)cc2C1c1ccccc1` (centres undefined), the inhibition was 0.4% (inactive).
With `CCCCCC(=O)Nc1cccc(C2=NOC3(C2)C[C@@H](C(N)=O)N(C(=O)c2ccc(Cl)cc2)C3)c1` (some centres undefined) the figure was -9.42% (inactive); with `COc1ccc2nc(NC(=O)C3CCN(S(=O)(=O)c4cccs4)CC3)sc2c1`, -5.35% (inactive); with `CCOc1ccc2nc(NC(=O)C3CCCN(S(=O)(=O)c4cccs4)C3)sc2c1` (centres undefined), 58.9% (inactive).
Under `O=C(NCC1CCCN1S(=O)(=O)c1cccs1)C(=O)Nc1cccc(F)c1` (centres undefined) stands -3.47% (inactive).
`CC(C)Cc1nc(SCC(=O)N2CCCC2)c2c(=O)n(C)c(=O)n(C)c2n1`: the inhibition was 5.69% (inactive).
Under `O=S(=O)(NCc1cc(-c2ccc(Cl)cc2)no1)c1ccc(Cl)cc1` stands -3.48% (inactive); under `CC(=O)NCc1cc(-c2ccc(Cl)cc2)no1`, -6.41% (inactive).
As to `COc1ccc(C2CC(C)=NN2C=O)cc1OC` (centres undefined), the inhibition was -23.4% (inactive).
Under `C=CCC1(CC=C)CCCN1C(=O)c1cc(COc2ccc(F)c(F)c2)on1` stands 11.7% (inactive); under `O=C(c1cc(COc2ccc(-n3cncn3)cc2)on1)N1CCCC1`, 2.05% (inactive).
As to `COc1ccccc1C1=NOC(C)(c2nnc(Cc3ccccc3)o2)C1` (centres undefined), the inhibition was -2.16% (inactive).
Under `Cc1ccc2oc(=O)c3cnn(CC(=O)N(CCN(C)C)Cc4ccco4)c3c2c1` stands -9.56% (inactive); under `Cn1c(SCC(=O)NCC2CCCO2)ncc(C(=O)Nc2ccc(F)cc2)c1=O` (centres undefined), 67.5% (inactive).
With `Cn1c(SCC(=O)NCC2CCCO2)ncc(C(=O)Nc2ccccc2)c1=O` (centres undefined) the figure was 54.1% (inactive).
Consider `COC(=O)c1ccc2c(=O)[nH]c(CCl)nc2c1`, for which the inhibition was 37.7% (inactive).
With `COC(=O)c1ccc2c(=O)[nH]c(CSc3nc(-c4ccc(F)cc4)cs3)nc2c1` the figure was -1.24% (inactive); with `COc1cc(OC)c(-c2nc3c[n+](CC(=O)c4ccccc4)ccc3n2C)cc1OC`, -1.07% (inactive).
Under `COc1cc(-c2nc3c[n+](CC(=O)c4ccccc4)ccc3n2C)cc(OC)c1OC` stands 3.76% (inactive).
For `Cc1ccc(-c2nc3ncccn3c2Nc2ccc3c(c2)OCO3)o1`, the inhibition was 3.61% (inactive).
Under `Cc1ccc(-c2nc3ncccn3c2Nc2ccc3c(c2)OCCO3)o1` stands 3.72% (inactive); under `CCOc1ccc(NS(=O)(=O)c2cc(C(=O)N3CCCC3)ccc2Cl)cc1`, 5.65% (inactive); under `Cc1ccc(NC(=O)c2ccc(OCC3CCCO3)cc2)nc1` (centres undefined), 16.9% (inactive).
Under `Oc1ccc(C[C@@H]2CNCCN2CC2CCCCC2)cc1` stands -3.4% (inactive).
Under `Oc1ccc(C[C@H]2CNCCN2CC2CCCCC2)cc1` stands 7.27% (inactive); under `CCOC(=O)c1cc(-c2ccc3c(c2)OCCO3)n[nH]1`, -1.75% (inactive).
In the case of `OCCN(CCCn1c(-c2ccncc2)nc2ccccc21)c1nc(CN2CCCCC2)cs1`, the inhibition is -3.74% (inactive).
With `O=C(NNc1cc(N2CCOCC2)nc(N2CCOCC2)n1)c1ccc(Cl)c(Cl)c1` the figure was -10.6% (inactive); with `CC(C)(C)c1ccc(C(=O)NNc2cc(N3CCOCC3)nc(N3CCOCC3)n2)cc1`, 1.03% (inactive).
For `O=C(CSc1nc2cc(Cl)ccc2o1)N1CCOCC1`, the inhibition is 0.49% (inactive).
With `CCN1CCN(Cc2ccc(NC(=O)c3cc(NC(=O)c4ccc5n[nH]nc5c4)cc(OC)c3)cc2C(F)(F)F)CC1` the figure was 12.9% (inactive).
Under `CCN1CCN(Cc2ccc(NC(=O)c3cc(NC(=O)c4ccno4)cc(OC)c3)cc2C(F)(F)F)CC1` stands 66.3% (inactive); under `CC(=O)NCCC(=O)Nc1cccc(S(=O)(=O)N(C)c2ccccc2)c1`, -0.05% (inactive); under `Cc1ccccc1OCC(=O)N/N=C/c1ccccn1`, -4.77% (inactive).
With `O=C(NC1(C(F)(F)F)NC(=O)N(C2CCCCC2)C1=O)C1CC1` (centres undefined) the figure was -5.69% (inactive); with `CCOC(=O)c1c(C)[nH]c(N=Nc2cccc(C)c2)c1C`, 15.8% (inactive).
With `CCOC(=O)c1c(C)[nH]c(N=Nc2cc(C(=O)O)cc(C(=O)O)c2)c1C`, the inhibition was -2.43% (inactive).
With `COc1ccc(N2C(=O)/C(=C/c3cc(C)n(-c4ccc(C)cn4)c3C)C(=O)NC2=S)c(OC)c1` the figure was 3.48% (inactive); with `COc1cc(/C=N/OCC(=O)Nc2cc(C)on2)ccc1OCc1ccccc1`, -2.24% (inactive); with `COc1ccc(/C=N/OCC(=O)Nc2cc(C)on2)cc1OC`, -6.14% (inactive).
Under `CSCC(=O)Nc1cc(C)on1` stands 7.76% (inactive); under `Cc1cc(NC(=O)C(Cl)(Cl)Cl)no1`, -0.63% (inactive).
With `CCCn1c(SCC(=O)Nc2ccccc2N2CCOCC2)nc2c1c(=O)n(C)c(=O)n2C` the figure was -9.47% (inactive); with `CN(CCOc1ccc(Cl)cc1)C(=O)C1CCN(C(=O)c2ccc(F)cc2)CC1`, -0.37% (inactive); with `CCC(NC(=O)c1cc(COc2cncc(Cl)c2)on1)c1ccncc1` (centres undefined), 4.32% (inactive).
Consider `CCC(NC(=O)c1cc(COc2cncc(Cl)c2)on1)c1ccc(C)cc1` (centres undefined), for which the inhibition was 27.5% (inactive).
Under `COc1cccc(NC(=O)CN(C)C(=O)c2ccccc2Sc2ccccc2C#N)c1` stands -24% (inactive); under `CCOC(=O)c1cc(NC(=O)c2ccccc2)c(=O)n2c1oc1ccccc12`, -3% (inactive); under `Oc1c(C(c2cccs2)N2CCN(c3ccccc3)CC2)ccc2cccnc12` (centres undefined), 30.5% (inactive).
For `Oc1c(C(c2ccccn2)N2CCCCC2)cc(Cl)c2cccnc12` (centres undefined), the inhibition is 3% (inactive).
Under `COC(=O)Cc1ccc(NC(=S)N2CCC(Cc3ccccc3)CC2)cc1` stands 6.07% (inactive).
Under `O=C(C1=C[C@H](c2coc3ccccc3c2=O)C[C@H](OCCCCO)O1)N1CCN(Cc2ccccc2)CC1` stands 39.2% (inactive); under `CC(CC(=O)Nc1cc([N+](=O)[O-])ccc1Cl)c1ccccc1` (centres undefined), 3.48% (inactive).
Turning to `CC(CC(=O)Nc1ccc(F)c([N+](=O)[O-])c1)c1ccccc1` (centres undefined), the inhibition is -6.24% (inactive).
Under `CSCC[C@H](NC(=O)C1CCN(S(=O)(=O)c2ccc(C)cc2)CC1)C(=O)NCC1CCCO1` (some centres undefined) stands -8.31% (inactive); under `Cc1occc1-c1nnc(SCc2nnc(-c3ccc(Cl)cc3)o2)n1C`, -6.71% (inactive); under `C[C@@H]1C[C@H]2[C@@H]3CCC4=CC(=O)C=C[C@]4(C)[C@@]3(F)[C@@H](O)C[C@]2(C)[C@H]1C(=O)CO`, 18.9% (inactive).
With `Cc1cccc(C)c1NC(=O)Cn1nnc(-c2ccc(CN3CCC(C)CC3)cc2)n1` the figure was 5.96% (inactive); with `COC(=O)N/N=C\c1ccccc1OC/C=C/c1ccccc1`, 7.83% (inactive); with `CCOc1ccc(-c2cc(C)[n+](CCO)c(-c3ccc(OCC)cc3)c2)cc1`, 4.23% (inactive).
As for `CCOc1ccc(-c2cc(C)[n+](CCN3CCOCC3)c(-c3ccc(OCC)cc3)c2)cc1`, the inhibition is 12.3% (inactive).
As to `COC(=O)/C(=C/Nc1ccccc1)[N+](=O)[O-]`, the inhibition is -4.18% (inactive).
Under `Cc1ccc(NC(=O)CS(=O)CC(=O)N(CC(=O)NC2CCCC2)c2ccc3c(c2)OCCO3)cc1` (centres undefined) stands -4.13% (inactive); under `CCn1c2ccccc2c2cc(CN3CCN(S(C)(=O)=O)CC3)ccc21`, 7.91% (inactive).
Under `CCn1c2ccccc2c2cc(CN3CCN(S(=O)(=O)CC)CC3)ccc21` stands 10.3% (inactive).
As for `COc1cccc(CNCc2ccc(OC)cc2OC)c1`, the inhibition is 1.71% (inactive).
With `COc1ccc(CNCc2ccc3ccccc3c2)c(OC)c1` the figure was 12.2% (inactive).
Turning to `CCn1cc(C(=O)N2CCCC(CO)(Cc3ccccc3C)C2)cn1` (centres undefined), the inhibition is 0.25% (inactive).

Usually inhibition stands for the change of the read-out against control, counted positive when it falls.
